# Biological target: KRT75
# Assay: pooled miR-30 sensor sort-seq; sequence = guide strand
# Settings: shRNA
# Note: reference of the scale not given here.
row,Sequence,sensor-assay potency score (higher = more potent)
1,TTCATCTTCGTACCTGACTTTG,-1
2,TTCACATGTGTAACAGACGGGT,-0.549
3,TTAATAGACACATTCCAGGGAG,0.363
4,TCAACCTGCACTCCTCGCCTTC,-1.25
5,TTCCACAACATCCTGCATGTTC,0.126
6,ATAGGCAGCATCTACGTCCTTT,-0.0293

# Biological target: KRT79
# Assay: as above
# Settings: shRNA
row,Sequence,sensor-assay potency score (higher = more potent)
1,TTGACCGTAGTGGTCTTCCGCA,-0.477
2,ATTTGTGCTGAATCCACCCTTG,0.32
3,TTGATTTCATCCTCGTACTTGT,0.185
4,TTAACCTTCCCTCCCATCCTAC,-1.2
5,TTTGTGGAGTATGTTTGCCGAG,-0.673
6,TCGCTCTCCAGAAGCTTGCGGT,-0.966
7,TTGCCATGCAGATCCATCCGGC,-0.416
8,TTGCCAGTCACAGAAATGCTGA,-0.931
9,TTCTCTGCAGCAGTGTGCTTGT,-0.0157
10,TTCATCCTCGTACTTGTTCTTG,-0.726
11,TTGAGCACCACAAACTCGTTCT,0.422
12,TTTGCCATGCAGATCCATCCGG,-0.203

# Source: the OligoGym collection
